From publication PMC7862700, “An all-to-all approach to the identification of sequence-specific readers for epigenetic DNA modifications on cytosine” come the findings set out here.

Holding throughout (assay): DAPPL (digital affinity profiling via proximity ligation, sequencing); 10 mM Tris-HCl pH 7.5, 50 mM NaCl, 1 mM DTT, 4% glycerol, room temperature, 30 min; GST-TFs on glutathione beads, 16-mer random dsDNA library, 0.1% formaldehyde crosslink after washing; high values mean tight binding
Conditions in all cases: protein: recombinant; tags: N-terminal GST; dsDNA, one strand shown

For experiment [1], the target named is T1, ELK1 (Homo sapiens, UniProt P19419 1-428).
T1 sequence: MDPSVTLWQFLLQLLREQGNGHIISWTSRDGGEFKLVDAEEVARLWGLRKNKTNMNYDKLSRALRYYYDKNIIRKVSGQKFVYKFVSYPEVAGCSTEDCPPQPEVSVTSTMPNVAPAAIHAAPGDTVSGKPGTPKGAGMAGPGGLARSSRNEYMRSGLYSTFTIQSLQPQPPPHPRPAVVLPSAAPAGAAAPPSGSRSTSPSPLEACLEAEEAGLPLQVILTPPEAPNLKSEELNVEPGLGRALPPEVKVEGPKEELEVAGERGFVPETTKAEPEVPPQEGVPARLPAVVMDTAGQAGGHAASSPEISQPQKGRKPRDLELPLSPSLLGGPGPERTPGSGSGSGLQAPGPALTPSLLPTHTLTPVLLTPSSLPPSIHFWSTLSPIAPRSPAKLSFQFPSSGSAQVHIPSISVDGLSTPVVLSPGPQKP
The gist of the method:
(§1)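 Binding signal is given per hexamer as its read frequency for a factor divided by its frequency in the tag-only sample. GST-fused human transcription factors were expressed in yeast, captured on glutathione beads, barcoded with DNA and pooled with that sample, then incubated with 200 nmole of a 16-mer random double-stranded DNA library in Tris/NaCl/DTT/glycerol buffer for 30 min at room temperature. The pools were then washed, crosslinked, proximity-ligated, amplified by PCR and sequenced on an Illumina NextSeq500.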

Experiment [2] deals with ELF1 (Homo sapiens, UniProt P32519 1-619). The gist of the method: as §1
The target of experiment [3] is T2, EHF (Homo sapiens, UniProt Q9NZC4 1-300).
T2 sequence: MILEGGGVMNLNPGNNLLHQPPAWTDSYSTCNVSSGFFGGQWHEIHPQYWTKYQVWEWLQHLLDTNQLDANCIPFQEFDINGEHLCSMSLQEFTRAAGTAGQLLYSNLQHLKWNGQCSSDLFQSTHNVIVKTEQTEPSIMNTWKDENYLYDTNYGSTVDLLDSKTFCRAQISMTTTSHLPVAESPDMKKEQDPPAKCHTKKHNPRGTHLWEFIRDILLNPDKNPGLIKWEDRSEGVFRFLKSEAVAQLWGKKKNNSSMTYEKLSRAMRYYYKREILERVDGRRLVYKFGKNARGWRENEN
The gist of the method:
as §1

Experiment [4] deals with T3, SPIC (Homo sapiens, UniProt Q8N5J4 1-248).
T3 sequence: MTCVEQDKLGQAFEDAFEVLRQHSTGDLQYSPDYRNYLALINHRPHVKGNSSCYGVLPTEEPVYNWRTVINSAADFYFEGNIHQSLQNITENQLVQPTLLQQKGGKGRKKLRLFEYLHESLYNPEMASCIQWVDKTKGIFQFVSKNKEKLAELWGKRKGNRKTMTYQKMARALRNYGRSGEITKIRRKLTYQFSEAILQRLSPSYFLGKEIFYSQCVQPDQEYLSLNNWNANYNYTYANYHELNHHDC
The gist of the method:
as §1

Experiment [5] has as its target T4, ELK4 (Homo sapiens, UniProt P28324-2 1-405).
T4 sequence: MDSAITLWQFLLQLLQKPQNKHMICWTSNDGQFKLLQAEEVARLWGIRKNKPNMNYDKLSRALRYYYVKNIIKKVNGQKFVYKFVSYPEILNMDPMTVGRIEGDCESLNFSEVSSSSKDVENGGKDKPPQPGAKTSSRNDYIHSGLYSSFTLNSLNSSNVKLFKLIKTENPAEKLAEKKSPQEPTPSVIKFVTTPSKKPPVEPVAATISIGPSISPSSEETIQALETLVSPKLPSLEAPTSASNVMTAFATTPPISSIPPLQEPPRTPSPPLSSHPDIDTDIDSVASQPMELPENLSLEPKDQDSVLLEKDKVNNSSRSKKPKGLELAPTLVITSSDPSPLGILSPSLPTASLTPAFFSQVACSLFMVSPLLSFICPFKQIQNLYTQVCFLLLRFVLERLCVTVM
The gist of the method:
as §1

In experiment [6] the target is T5, ETV2 (Homo sapiens, UniProt O00321 1-342).
T5 sequence: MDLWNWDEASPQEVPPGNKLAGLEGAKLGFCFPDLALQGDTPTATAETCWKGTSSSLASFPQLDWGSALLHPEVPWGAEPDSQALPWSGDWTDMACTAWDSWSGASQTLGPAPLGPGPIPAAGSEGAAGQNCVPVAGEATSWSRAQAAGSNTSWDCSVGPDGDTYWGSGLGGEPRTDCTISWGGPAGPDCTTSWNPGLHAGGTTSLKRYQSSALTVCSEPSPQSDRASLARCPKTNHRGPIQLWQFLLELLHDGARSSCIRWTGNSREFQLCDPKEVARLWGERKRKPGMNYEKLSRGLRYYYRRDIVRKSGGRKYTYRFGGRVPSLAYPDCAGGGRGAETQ
The gist of the method: as §1

The target of experiment [7] is T6, ELF3 (Homo sapiens, UniProt P78545 1-371).
T6 sequence: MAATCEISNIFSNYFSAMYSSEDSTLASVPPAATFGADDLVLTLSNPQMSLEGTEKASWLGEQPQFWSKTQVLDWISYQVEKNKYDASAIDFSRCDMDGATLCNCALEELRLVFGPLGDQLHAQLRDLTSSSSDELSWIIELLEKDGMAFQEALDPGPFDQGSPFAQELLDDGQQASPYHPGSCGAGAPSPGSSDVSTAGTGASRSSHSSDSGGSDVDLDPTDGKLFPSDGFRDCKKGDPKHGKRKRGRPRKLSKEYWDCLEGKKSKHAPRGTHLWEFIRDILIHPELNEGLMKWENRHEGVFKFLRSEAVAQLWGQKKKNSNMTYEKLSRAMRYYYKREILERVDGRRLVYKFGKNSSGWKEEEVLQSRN
The gist of the method:
as §1

Experiment [8] deals with ETV1 (Homo sapiens, UniProt P50549 1-477). The gist of the method:
as §1

Experiment [9] has as its target T7, ERF (Homo sapiens, UniProt P50548 1-548).
T7 sequence: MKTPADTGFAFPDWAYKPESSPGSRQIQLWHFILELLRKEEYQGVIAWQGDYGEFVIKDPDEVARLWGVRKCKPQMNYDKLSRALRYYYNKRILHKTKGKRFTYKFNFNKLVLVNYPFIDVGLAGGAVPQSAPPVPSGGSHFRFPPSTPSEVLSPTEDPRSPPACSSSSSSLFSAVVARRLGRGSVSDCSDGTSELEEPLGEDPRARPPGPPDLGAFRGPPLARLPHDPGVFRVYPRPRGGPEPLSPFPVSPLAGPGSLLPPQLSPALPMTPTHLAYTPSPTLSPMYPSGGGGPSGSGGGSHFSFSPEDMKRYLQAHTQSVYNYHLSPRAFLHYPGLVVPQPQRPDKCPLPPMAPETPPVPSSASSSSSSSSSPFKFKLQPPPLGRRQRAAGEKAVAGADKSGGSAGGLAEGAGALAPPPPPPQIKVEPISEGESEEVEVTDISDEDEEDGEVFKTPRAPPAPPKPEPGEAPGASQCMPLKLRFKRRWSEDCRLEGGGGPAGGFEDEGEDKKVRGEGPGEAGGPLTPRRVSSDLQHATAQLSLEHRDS
The gist of the method: as §1

Experiment [10] addresses T8, SPDEF (Homo sapiens, UniProt O95238 1-335).
T8 sequence: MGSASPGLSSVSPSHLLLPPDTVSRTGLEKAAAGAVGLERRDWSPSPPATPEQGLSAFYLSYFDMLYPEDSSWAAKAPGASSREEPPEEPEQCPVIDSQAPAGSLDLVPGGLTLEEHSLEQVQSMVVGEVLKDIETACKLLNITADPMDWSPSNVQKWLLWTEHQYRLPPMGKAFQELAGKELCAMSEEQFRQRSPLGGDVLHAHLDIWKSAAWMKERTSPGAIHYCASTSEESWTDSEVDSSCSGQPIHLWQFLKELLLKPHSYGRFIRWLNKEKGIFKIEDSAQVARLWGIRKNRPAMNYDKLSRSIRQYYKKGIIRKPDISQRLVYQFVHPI
The gist of the method: as §1

The target of experiment [11] is T9, ELF5 (Homo sapiens, UniProt Q9UKW6-2 1-255).
T9 sequence: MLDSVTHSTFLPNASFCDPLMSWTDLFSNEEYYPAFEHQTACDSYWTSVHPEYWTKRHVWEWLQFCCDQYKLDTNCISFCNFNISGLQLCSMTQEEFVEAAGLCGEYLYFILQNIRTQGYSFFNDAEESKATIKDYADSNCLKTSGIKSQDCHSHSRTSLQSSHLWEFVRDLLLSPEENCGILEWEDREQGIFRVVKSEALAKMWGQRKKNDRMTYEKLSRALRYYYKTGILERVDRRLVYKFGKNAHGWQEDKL
The gist of the method:
as §1

Chain of ETV1 (P50549 whole entry): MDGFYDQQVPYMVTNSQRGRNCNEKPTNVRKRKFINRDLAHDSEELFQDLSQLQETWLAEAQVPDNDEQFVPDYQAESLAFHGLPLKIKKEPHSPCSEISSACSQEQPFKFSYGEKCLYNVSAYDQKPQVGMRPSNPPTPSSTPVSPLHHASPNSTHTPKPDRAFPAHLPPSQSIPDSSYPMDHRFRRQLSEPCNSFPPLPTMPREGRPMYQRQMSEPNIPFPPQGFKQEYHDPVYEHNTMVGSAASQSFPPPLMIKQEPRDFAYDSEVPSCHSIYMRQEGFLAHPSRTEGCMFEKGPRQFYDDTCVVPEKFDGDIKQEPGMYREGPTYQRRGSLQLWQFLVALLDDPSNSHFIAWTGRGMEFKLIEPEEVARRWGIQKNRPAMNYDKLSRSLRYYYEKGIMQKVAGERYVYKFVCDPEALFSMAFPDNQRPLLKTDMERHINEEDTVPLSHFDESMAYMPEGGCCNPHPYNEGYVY
Chain of ELF1 (P32519 whole entry): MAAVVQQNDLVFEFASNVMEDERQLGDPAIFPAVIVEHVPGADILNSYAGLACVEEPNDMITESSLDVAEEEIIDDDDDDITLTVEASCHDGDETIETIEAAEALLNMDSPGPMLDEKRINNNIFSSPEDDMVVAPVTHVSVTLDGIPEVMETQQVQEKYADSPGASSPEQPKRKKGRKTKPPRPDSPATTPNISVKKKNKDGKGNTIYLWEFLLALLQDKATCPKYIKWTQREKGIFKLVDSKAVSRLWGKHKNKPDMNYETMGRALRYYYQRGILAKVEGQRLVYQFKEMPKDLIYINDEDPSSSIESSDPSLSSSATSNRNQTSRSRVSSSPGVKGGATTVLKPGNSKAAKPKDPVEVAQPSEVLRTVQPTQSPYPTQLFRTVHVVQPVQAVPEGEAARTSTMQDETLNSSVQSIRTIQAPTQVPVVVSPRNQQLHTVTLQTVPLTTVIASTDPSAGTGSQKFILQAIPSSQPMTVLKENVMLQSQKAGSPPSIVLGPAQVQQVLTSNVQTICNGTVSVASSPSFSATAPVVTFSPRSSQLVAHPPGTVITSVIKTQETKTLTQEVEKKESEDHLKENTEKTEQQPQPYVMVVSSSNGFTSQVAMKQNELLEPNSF

With ATCACG, the binding signal in experiment [1] was 1.04 fold enrichment (6-mer frequency, TF over GST control); in [2], 1.03 fold enrichment (6-mer frequency, TF over GST control); in experiment [3] it was 1.08 fold enrichment (6-mer frequency, TF over GST control); in [4], 1.04 fold enrichment (6-mer frequency, TF over GST control); in [5] it was 1 fold enrichment (6-mer frequency, TF over GST control); in experiment [6], 1.07 fold enrichment (6-mer frequency, TF over GST control). Also, the binding signal is 1.01 fold enrichment (6-mer frequency, TF over GST control) in experiment [7]; 1.02 fold enrichment (6-mer frequency, TF over GST control) in experiment [8]; 1.07 fold enrichment (6-mer frequency, TF over GST control) in experiment [9]; 1.07 fold enrichment (6-mer frequency, TF over GST control) in experiment [10]; 1.02 fold enrichment (6-mer frequency, TF over GST control) in experiment [11].
